# Source: PubChem BioAssay (EPA / NIEHS)
# Records with an inconclusive call do not appear. The source made the active and inactive calls. The calls were made as follows, unless noted: active = hit-call score of the fitted dose curve at least 0.9, where 1 is the maximum; inactive = score below 0.9.
# Key:
# [1] = target: Glucocorticoid receptor (Homo sapiens) (UniProt P04150); experiment: ATG_GR_TRANS: Attagene TRANS-FACTORIAL HepG2 Assay for human Glucocorticoid Receptor (GR) (AID 2282978; active = hit-call score of the fitted dose curve at least 0.9, where 1 is the maximum;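 also: activators score as hits since higher reporter transcript over DMSO is fitted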); conditions: HepG2 Attagene TRANS GR reporter, mRNA transcription
# Procedure, shortened: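 Readout is reporter transcript from a chimeric GR-Gal4 acting on GAL4-UAS in transfected human HepG2 liver cells after 24 h exposure, quantified by RT-PCR and capillary electrophoresis. Activation fitted upward against DMSO.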
# [2] = target: Bile acid receptor (Homo sapiens) (UniProt Q96RI1); experiment: ATG_FXR_TRANS: Attagene TRANS-FACTORIAL HepG2 Assay for Farnesoid X Receptor (FXR) (AID 2282979; active = hit-call score of the fitted dose curve at least 0.9, where 1 is the maximum;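 also: hits raise reporter mRNA above DMSO so AC50 marks FXR activation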); conditions: HepG2 Attagene TRANS FXR-GAL4 reporter transcription
# Procedure, shortened: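 After 24 h chemical treatment of transfected HepG2 cells, GAL4-UAS reporter transcripts driven by an exogenous FXR-GAL4 fusion were measured by RT-PCR and capillary electrophoresis. Increases over DMSO were fitted.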
# [3] = ATG_M_32_TRANS: Attagene TRANS-FACTORIAL HepG2 Assay for M32 Transcription Factor (Internal Marker) (AID 2282984; active = hit-call score of the fitted dose curve at least 0.9, where 1 is the maximum;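 also: transcript level of a background control reporter unit measured by RT-PCR and capillary electrophoresis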); conditions: HepG2 Attagene TRANS M32 internal marker reporter
# Procedure, shortened: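 Cell-based TRANS-format assay in HepG2: exogenous chimeric GAL4 reporter units transiently expressed, compounds applied 24 h. Reporter mRNA detected by RT-PCR plus capillary electrophoresis; this readout is an internal background marker.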
# [4] = target: Nuclear receptor subfamily 4 group A member 2 (Homo sapiens) (UniProt P43354); experiment: ATG_NURR1_TRANS: Attagene TRANS-FACTORIAL HepG2 Assay for human Nuclear Receptor Related Protein 1 (NURR1) (AID 2282985; active = hit-call score of the fitted dose curve at least 0.9, where 1 is the maximum); conditions: HepG2 Attagene TRANS reporter, mRNA readout
# Procedure, shortened: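 Measures transcriptional activation by an exogenous NR-Gal4 chimera in transfected HepG2 liver cells. After 24 h, reporter RNA is reverse-transcribed, amplified and resolved by capillary electrophoresis; DMSO defines baseline.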
# [5] = target: Transcriptional activator Myb (Homo sapiens) (UniProt P10242); experiment: ATG_Myb_CIS: Attagene CIS-FACTORIAL HepG2 Assay for human Myeloblastosis (Myb) Proto-Oncogene Transcription Factor (AID 2282986); conditions: HepG2 Attagene CIS-FACTORIAL Myb reporter transcription; actives raise or lower the signal
# Procedure, shortened: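 Reporter mRNA is quantified by RT-PCR and capillary electrophoresis 24 h after dosing HepG2 cells transfected with cis-regulated reporter units, which track endogenous transcription factor activity. Gain and loss of signal are fitted versus DMSO baseline.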
# [6] = target: Nuclear respiratory factor 1 (Homo sapiens) (UniProt Q16656); experiment: ATG_NRF1_CIS: Attagene CIS-FACTORIAL HepG2 Assay for human Nuclear Respiratory Factor 1 (NRF1) Orphan Gene (AID 2282987); conditions: HepG2 NRF1 cis-element reporter, Attagene multiplex; actives raise or lower the signal
# Procedure, shortened: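 Endogenous NRF1-driven reporter transcription in transfected HepG2 cells after 24 h treatment. Readout: RT-PCR products, 6-FAM labelled and resolved by capillary electrophoresis; changes fitted both directions relative to DMSO.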
# [7] = target: Myc proto-oncogene protein (Homo sapiens) (UniProt P01106); experiment: ATG_Myc_CIS: Attagene CIS-FACTORIAL HepG2 Assay for human Myelocytomatosis (Myc) Proto-Oncogene Transcription Factor (AID 2282990); conditions: HepG2, Attagene cis-reporter transcription factor activity; actives raise or lower the signal
# Procedure, shortened: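 After 24 h chemical treatment of HepG2 cells carrying multiplexed cis-regulated reporter constructs, reporter transcripts quantified by RT-PCR and capillary electrophoresis of fluorescent fragments. Gain or loss fitted against DMSO baseline.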
# [8] = ATG_NRF2_ARE_CIS: Attagene CIS-FACTORIAL HepG2 Assay for human Nuclear Factor Erythroid 2 Related Factor 2 (NFR2) response to Antioxidant Response Elements (ARE) (AID 2282992); conditions: HepG2 Attagene ARE/NRF2 reporter, transcription factor activity; actives raise or lower the signal;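 as to AC50: reporter mRNA level measured by RT-PCR and capillary electrophoresis fluorescence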
# Procedure, shortened: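 Fluorescence intensity of reporter-specific cDNA fragments, separated by capillary electrophoresis, reflects mRNA induction in transfected HepG2 cells at 24 h. Activity is fitted bidirectionally, DMSO serving as baseline.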
# [9] = ATG_Oct_MLP_CIS: Attagene CIS-FACTORIAL HepG2 Assay for human Octamer-Binding Transcription Factor (Oct) (AID 2282993); conditions: HepG2 Attagene cis-factorial Oct reporter, mRNA; actives raise or lower the signal
# Procedure, shortened: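 After 24 h compound exposure, transfected HepG2 cells were lysed for total RNA; reporter-specific cDNA was PCR-amplified, fluorescently labelled and sized by capillary electrophoresis. Bidirectional curve fitting used DMSO as baseline.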
# [10] = target: Cellular tumor antigen p53 (Homo sapiens) (UniProt P04637); experiment: ATG_p53_CIS: Attagene CIS-FACTORIAL HepG2 Assay for human p53 Transcription Factor (AID 2282994); conditions: HepG2 p53 cis-element reporter, Attagene mRNA; actives raise or lower the signal
# Procedure, shortened: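 Transiently transfected HepG2 (multiple cis reporter transcription units); exposure 24 h; reporter RNA via RT-PCR, 6-FAM extension, 2 h HpaI digest at 37 C, CE detection; DMSO baseline.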
# [11] = target: Oxysterols receptor LXR-alpha (Homo sapiens) (UniProt Q13133); experiment: ATG_LXRa_TRANS: Attagene TRANS-FACTORIAL HepG2 Assay for human Liver X Receptor alpha (LXRa) (AID 2282980; active = hit-call score of the fitted dose curve at least 0.9, where 1 is the maximum); conditions: HepG2 Attagene TRANS reporter, LXRa transactivation
# Procedure, shortened: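 In this multiplexed TRANS system, compounds act on HepG2 cells carrying GAL4-UAS reporter units and a receptor-GAL4 fusion for 24 h. Induced reporter RNA is amplified, fluorescently labelled and sized by capillary electrophoresis, with DMSO as baseline.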
# [12] = target: Oxysterols receptor LXR-beta (Homo sapiens) (UniProt P55055); experiment: ATG_LXRb_TRANS: Attagene TRANS-FACTORIAL HepG2 Assay for human Liver X Receptor beta (LXRb) (AID 2282981; active = hit-call score of the fitted dose curve at least 0.9, where 1 is the maximum); conditions: HepG2 Attagene TRANS GAL4-LXRb reporter, mRNA
# Procedure, shortened: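 After 24 h of chemical treatment, transfected HepG2 cells yield total RNA; reporter cDNA is PCR-amplified, FAM-labelled, HpaI-cut and run on capillary electrophoresis. Signal reflects chimeric LXRb-Gal4 activity on GAL4-UAS reporters.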
# [13] = ATG_M_06_TRANS: Attagene TRANS-FACTORIAL HepG2 Assay for M06 Transcription Factor (Internal Marker) (AID 2282983; active = hit-call score of the fitted dose curve at least 0.9, where 1 is the maximum); conditions: HepG2 Attagene TRANS M06 internal marker reporter
# Procedure, shortened: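 Multi-reporter-transfected HepG2, 24 h treatment; reporter transcripts quantified via RT-PCR, primer-extension labelling and CE. DMSO-normalized gain-of-signal fit.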
# [14] = ATG_NFI_CIS: Attagene CIS-FACTORIAL HepG2 Assay for human Nuclear Factor I (NFI) (AID 2282989); conditions: HepG2 cis-regulatory reporter, NFI response element transcription; actives raise or lower the signal
# Procedure, shortened: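 Multiplexed cis-reporter system in human HepG2 cells reports native TF activity as reporter mRNA induction 24 h post-dose. Fragments labelled with 6-FAM, HpaI-digested and resolved by capillary electrophoresis; activity fitted both directions versus DMSO.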
# [15] = BSK_3C_TissueFactor: BioMAP Diversity Plus: 3C Assay for Tissue Factor Biomarker Activity (AID 2282997); conditions: BioMAP 3C HUVEC, tissue factor biomarker readout; actives raise or lower the signal
# Procedure, shortened: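 In this endothelial system, HUVEC are treated for 24 h and Tissue Factor is assessed by ELISA, normalised to DMSO.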
# [16] = BSK_3C_uPAR: BioMAP Diversity Plus: 3C Assay for Urokinase-type plasminogen activator receptor (uPAR) Biomarker Activity (AID 2282998); conditions: BioMAP 3C HUVEC, uPAR biomarker ELISA; actives raise or lower the signal
# Procedure, shortened: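 Values derive from bidirectional curve fitting relative to DMSO, which served as baseline of activity. uPAR was measured by ELISA in human umbilical vein endothelial primary cultures 24 h after compound addition.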
# [17] = BSK_3C_VCAM1: BioMAP Diversity Plus: 3C Assay for Vascular cell adhesion molecule 1 (VCAM1) Biomarker Activity (AID 2282999); conditions: BioMAP 3C HUVEC, VCAM1 ELISA, cytokine-stimulated; actives raise or lower the signal
# Procedure, shortened: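 Activity fitted in both directions relative to DMSO, with ELISA measurement of the surface marker on primary HUVEC (3C) at 24 h post-treatment; parallel SRB staining (0.1% SRB, TCA-fixed, 560 nm) flagged overt cytotoxicity.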
# [18] = BSK_4H_Eotaxin3: BioMAP Diversity Plus: 4H Assay for Eotaxin 3 Biomarker Activity (AID 2283000); conditions: primary human endothelial cells (HUVEC); actives raise or lower the signal;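 also: CCL26 protein level quantified by ELISA in parallel with SRB cytotoxicity check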
# Procedure, shortened: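 ELISA quantitation of CCL26 (Eotaxin-3) protein from chemically dosed human vascular endothelial cells at 24 h; increases and decreases both scored relative to DMSO-treated baseline.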
# [19] = ATG_NF_kB_CIS: Attagene CIS-FACTORIAL HepG2 Assay for human Nuclear Factor Kappa B (NF-kB) (AID 2282991); conditions: HepG2 Attagene cis-factorial NF-kB reporter mRNA; actives raise or lower the signal
# Procedure, shortened: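 Readout is reporter transcript level, gain or loss versus DMSO, measured 24 h post-dose via RT-PCR, fluorescent labelling and capillary electrophoresis. Human HepG2 liver cells carried transiently transfected CIS reporter constructs reflecting endogenous factors.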
# [20] = target: Hepatocyte nuclear factor 4-alpha (Homo sapiens) (UniProt P41235); experiment: ATG_HNF4a_TRANS: Attagene TRANS-FACTORIAL HepG2 Assay for human Hepatocyte Nuclear Factor 4 alpha (HNF4a) (AID 2282982; active = hit-call score of the fitted dose curve at least 0.9, where 1 is the maximum); conditions: HepG2 HNF4a transactivation reporter, mRNA readout
# Procedure, shortened: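 Multiplexed reporter assay: transfected HepG2, 24 h exposure, total RNA → oligo(dT) RT → PCR → 6-FAM extension → HpaI digest → CE fluorescence. DMSO = negative control.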
# Sequence of Oxysterols receptor LXR-beta (Homo sapiens) (P55055 whole entry, looked up, the tested form may be a part): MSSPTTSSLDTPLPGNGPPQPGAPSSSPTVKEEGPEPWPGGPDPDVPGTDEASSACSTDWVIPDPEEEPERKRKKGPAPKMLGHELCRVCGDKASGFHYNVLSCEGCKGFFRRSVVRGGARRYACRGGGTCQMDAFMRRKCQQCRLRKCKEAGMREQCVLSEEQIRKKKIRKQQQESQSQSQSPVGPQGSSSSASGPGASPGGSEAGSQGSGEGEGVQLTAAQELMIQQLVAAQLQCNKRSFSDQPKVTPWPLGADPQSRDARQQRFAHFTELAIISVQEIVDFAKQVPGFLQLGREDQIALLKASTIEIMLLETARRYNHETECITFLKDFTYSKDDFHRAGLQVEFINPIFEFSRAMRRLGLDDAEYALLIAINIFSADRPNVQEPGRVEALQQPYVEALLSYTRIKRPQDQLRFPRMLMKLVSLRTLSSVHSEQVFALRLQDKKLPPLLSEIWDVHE
# Sequence of Glucocorticoid receptor (Homo sapiens) (P04150 whole entry, looked up, the tested form may be a part): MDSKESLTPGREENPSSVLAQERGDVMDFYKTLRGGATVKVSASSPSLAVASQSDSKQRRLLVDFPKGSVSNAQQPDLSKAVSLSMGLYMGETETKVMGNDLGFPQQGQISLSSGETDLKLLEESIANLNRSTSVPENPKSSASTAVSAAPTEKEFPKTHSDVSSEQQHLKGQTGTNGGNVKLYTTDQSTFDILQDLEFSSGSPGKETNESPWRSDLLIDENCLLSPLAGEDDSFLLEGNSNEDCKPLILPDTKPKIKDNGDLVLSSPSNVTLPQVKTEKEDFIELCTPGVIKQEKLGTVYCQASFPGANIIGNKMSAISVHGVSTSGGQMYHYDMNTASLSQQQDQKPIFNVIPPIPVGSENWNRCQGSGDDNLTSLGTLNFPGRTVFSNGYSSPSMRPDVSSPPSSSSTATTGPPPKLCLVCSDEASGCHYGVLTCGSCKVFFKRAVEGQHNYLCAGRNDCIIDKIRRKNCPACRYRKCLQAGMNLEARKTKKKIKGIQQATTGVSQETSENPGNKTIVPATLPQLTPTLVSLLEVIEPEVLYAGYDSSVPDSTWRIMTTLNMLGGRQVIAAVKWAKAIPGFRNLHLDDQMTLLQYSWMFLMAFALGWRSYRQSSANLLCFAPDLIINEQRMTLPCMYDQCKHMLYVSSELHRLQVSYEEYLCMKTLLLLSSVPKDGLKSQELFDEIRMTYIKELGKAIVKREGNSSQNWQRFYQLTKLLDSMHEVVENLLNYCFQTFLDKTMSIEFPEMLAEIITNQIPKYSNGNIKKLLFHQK
# Sequence of Nuclear respiratory factor 1 (Homo sapiens) (Q16656 whole entry, looked up): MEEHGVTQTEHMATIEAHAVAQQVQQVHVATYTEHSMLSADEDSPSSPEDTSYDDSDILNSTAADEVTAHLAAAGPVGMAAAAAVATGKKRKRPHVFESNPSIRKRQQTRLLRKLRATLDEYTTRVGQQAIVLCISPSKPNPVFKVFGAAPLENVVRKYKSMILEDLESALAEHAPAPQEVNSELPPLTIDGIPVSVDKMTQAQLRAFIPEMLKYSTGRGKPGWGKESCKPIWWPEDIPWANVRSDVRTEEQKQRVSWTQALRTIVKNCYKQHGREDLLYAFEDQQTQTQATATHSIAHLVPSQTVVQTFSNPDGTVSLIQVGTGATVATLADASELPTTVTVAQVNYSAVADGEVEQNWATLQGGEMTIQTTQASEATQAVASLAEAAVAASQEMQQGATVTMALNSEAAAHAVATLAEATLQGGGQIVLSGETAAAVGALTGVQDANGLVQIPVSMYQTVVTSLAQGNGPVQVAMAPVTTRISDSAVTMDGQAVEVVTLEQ
# Sequence of Transcriptional activator Myb (Homo sapiens) (P10242 whole entry, looked up): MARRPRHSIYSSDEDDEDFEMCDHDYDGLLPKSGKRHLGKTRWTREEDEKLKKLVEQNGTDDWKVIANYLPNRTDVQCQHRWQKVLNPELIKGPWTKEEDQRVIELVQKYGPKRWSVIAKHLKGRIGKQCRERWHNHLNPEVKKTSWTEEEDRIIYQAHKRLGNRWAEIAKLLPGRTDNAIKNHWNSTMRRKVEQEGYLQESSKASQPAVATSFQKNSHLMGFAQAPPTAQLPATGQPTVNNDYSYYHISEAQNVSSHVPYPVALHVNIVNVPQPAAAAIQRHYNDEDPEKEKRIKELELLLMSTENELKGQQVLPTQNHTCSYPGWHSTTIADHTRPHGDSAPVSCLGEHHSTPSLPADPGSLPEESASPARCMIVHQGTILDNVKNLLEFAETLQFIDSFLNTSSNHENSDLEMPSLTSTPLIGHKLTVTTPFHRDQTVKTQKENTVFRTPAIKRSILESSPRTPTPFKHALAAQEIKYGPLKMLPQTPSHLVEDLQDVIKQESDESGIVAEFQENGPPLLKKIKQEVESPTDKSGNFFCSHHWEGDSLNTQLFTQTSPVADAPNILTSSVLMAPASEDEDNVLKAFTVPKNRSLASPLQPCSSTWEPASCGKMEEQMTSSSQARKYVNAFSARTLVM
# Sequence of Oxysterols receptor LXR-alpha (Homo sapiens) (Q13133 whole entry, looked up, the tested form may be a part): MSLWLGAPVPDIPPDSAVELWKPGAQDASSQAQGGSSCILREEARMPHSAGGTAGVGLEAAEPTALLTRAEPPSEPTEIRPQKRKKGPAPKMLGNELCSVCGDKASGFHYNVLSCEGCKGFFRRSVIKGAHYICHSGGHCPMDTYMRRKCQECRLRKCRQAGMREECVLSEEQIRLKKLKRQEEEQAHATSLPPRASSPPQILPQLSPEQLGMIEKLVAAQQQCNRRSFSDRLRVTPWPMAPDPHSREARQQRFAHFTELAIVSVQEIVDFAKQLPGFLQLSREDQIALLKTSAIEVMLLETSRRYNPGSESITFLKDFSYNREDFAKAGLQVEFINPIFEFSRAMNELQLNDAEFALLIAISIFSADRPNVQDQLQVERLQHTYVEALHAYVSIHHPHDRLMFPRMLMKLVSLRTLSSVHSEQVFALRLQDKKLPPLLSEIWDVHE
# Sequence of Myc proto-oncogene protein (Homo sapiens) (P01106 whole entry, looked up, the tested form may be a part): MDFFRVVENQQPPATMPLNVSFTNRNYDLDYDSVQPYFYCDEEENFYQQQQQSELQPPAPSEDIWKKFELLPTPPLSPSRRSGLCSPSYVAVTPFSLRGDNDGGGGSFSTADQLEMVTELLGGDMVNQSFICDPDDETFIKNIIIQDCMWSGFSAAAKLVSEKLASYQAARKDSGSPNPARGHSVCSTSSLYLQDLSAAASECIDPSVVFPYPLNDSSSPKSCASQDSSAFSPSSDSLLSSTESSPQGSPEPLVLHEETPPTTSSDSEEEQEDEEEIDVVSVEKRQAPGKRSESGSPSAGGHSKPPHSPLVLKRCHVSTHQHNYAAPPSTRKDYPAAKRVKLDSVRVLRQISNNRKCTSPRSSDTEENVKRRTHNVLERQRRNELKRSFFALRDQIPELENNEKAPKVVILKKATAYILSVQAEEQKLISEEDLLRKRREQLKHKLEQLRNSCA
# Sequence of Cellular tumor antigen p53 (Homo sapiens) (P04637 whole entry, looked up): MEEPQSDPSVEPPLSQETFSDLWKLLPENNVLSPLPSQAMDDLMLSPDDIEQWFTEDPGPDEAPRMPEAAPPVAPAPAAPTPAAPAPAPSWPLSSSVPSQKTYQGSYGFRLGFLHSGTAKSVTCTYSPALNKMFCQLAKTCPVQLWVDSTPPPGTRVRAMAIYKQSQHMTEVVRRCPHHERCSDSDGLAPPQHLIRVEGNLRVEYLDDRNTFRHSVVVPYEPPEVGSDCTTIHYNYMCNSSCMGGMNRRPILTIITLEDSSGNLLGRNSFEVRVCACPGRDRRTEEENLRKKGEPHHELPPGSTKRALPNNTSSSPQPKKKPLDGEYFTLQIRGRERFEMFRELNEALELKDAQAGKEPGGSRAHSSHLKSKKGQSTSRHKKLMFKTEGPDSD
# Sequence of Hepatocyte nuclear factor 4-alpha (Homo sapiens) (P41235 whole entry, looked up): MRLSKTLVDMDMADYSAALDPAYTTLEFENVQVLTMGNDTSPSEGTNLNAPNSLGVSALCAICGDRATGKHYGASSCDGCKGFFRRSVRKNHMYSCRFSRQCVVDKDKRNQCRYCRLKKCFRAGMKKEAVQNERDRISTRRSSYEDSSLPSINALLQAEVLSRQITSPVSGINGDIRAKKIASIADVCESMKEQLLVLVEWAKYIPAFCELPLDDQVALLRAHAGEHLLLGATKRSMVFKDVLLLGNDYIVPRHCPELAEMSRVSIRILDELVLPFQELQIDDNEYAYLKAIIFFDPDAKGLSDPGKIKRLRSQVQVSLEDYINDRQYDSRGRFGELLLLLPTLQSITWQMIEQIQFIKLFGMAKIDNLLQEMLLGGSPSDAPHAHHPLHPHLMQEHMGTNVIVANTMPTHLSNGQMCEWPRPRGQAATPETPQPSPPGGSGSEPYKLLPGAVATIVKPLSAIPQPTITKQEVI
# Sequence of Nuclear receptor subfamily 4 group A member 2 (Homo sapiens) (P43354 whole entry, looked up, the tested form may be a part): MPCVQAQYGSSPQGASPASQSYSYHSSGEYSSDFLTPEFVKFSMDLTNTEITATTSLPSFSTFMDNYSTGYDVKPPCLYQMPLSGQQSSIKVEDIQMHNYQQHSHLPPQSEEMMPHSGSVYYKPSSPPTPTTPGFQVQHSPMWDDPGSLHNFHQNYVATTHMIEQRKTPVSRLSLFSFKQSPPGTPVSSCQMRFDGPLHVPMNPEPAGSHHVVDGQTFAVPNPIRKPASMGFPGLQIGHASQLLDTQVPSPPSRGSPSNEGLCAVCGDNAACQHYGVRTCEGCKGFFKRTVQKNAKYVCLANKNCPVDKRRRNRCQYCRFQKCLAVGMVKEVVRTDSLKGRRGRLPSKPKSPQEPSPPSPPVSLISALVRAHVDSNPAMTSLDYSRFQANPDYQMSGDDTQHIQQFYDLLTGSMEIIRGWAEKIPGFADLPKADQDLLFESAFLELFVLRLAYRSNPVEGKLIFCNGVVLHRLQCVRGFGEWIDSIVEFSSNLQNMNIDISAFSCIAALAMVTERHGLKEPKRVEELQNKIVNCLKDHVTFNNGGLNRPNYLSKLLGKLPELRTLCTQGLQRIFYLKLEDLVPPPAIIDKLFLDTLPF
structure (smiles),measurement,setting,value
CC(=O)OCC=Cc1ccccc1,outcome,[1],inactive
same,outcome,[2],inactive
same,outcome,[3],inactive
same,outcome,[4],inactive
same,outcome,[5],inactive
same,outcome,[6],inactive
same,outcome,[7],inactive
same,AC50,[8],34.9 µM (active)
same,outcome,[9],inactive
same,outcome,[10],inactive
OC[C@H]1O[C@H](O[C@]2(CCl)O[C@H](CCl)[C@@H](O)[C@@H]2O)[C@H](O)[C@@H](O)[C@H]1Cl,outcome,[1],inactive
same,outcome,[11],inactive
same,outcome,[12],inactive
same,outcome,[13],inactive
same,outcome,[3],inactive
same,outcome,[5],inactive
same,outcome,[14],inactive
same,outcome,[7],inactive
same,outcome,[8],inactive
same,outcome,[15],inactive
same,outcome,[16],inactive
same,outcome,[17],inactive
same,outcome,[18],inactive
COC(=O)OC,outcome,[1],inactive
same,outcome,[11],inactive
same,outcome,[12],inactive
same,outcome,[13],inactive
same,outcome,[3],inactive
same,outcome,[4],inactive
same,outcome,[5],inactive
same,outcome,[6],inactive
same,outcome,[14],inactive
same,outcome,[7],inactive
same,outcome,[8],inactive
same,outcome,[9],inactive
C[Si](O[Si](C)(C)C)O[Si](C)(C)C,outcome,[1],inactive
same,outcome,[11],inactive
same,outcome,[12],inactive
same,outcome,[3],inactive
same,outcome,[4],inactive
same,outcome,[6],inactive
same,outcome,[14],inactive
same,outcome,[7],inactive
same,outcome,[19],inactive
same,outcome,[8],inactive
same,outcome,[9],inactive
same,outcome,[10],inactive
CCc1ccc(C=O)cc1,outcome,[1],inactive
same,outcome,[11],inactive
same,outcome,[12],inactive
same,outcome,[20],inactive
same,outcome,[13],inactive
same,outcome,[3],inactive
same,outcome,[4],inactive
same,outcome,[6],inactive
same,outcome,[14],inactive
same,outcome,[7],inactive
same,outcome,[19],inactive
same,outcome,[8],inactive
same,outcome,[9],inactive
same,outcome,[10],inactive
Cc1c(Cl)c(=O)oc2cc(O)ccc12,outcome,[1],inactive
same,AC50,[11],20.9 µM (active)
same,outcome,[12],inactive
same,outcome,[3],inactive
same,outcome,[4],inactive
same,outcome,[6],inactive
same,outcome,[7],inactive
same,outcome,[19],inactive
same,AC50,[8],78.5 µM (active)
same,outcome,[9],inactive
same,outcome,[10],inactive
C=C(C)C(=O)OCCOC(=O)CC(C)=O,outcome,[1],inactive
same,outcome,[11],inactive
same,outcome,[12],inactive
same,outcome,[3],inactive
same,outcome,[5],inactive
same,outcome,[6],inactive
same,outcome,[14],inactive
same,outcome,[7],inactive
same,outcome,[19],inactive
same,outcome,[8],inactive
same,outcome,[9],inactive
same,outcome,[10],inactive
CC1=CCC(O)(C(C)C)CC1 (centres undefined),outcome,[1],inactive
same,outcome,[11],inactive
same,outcome,[12],inactive
same,outcome,[20],inactive
same,outcome,[13],inactive
same,outcome,[3],inactive
same,outcome,[5],inactive
same,outcome,[6],inactive
same,outcome,[14],inactive
same,outcome,[7],inactive
same,outcome,[8],inactive
same,outcome,[9],inactive
O=C(O)CCCCCCCCCCC(=O)O,outcome,[1],inactive
same,outcome,[11],inactive
same,outcome,[12],inactive
same,outcome,[20],inactive
same,outcome,[13],inactive
same,outcome,[4],inactive
same,outcome,[5],inactive
same,outcome,[6],inactive
same,outcome,[14],inactive
same,outcome,[7],inactive
same,outcome,[19],inactive
same,outcome,[8],inactive
same,outcome,[9],inactive
Nc1cc([N+](=O)[O-])ccc1Cl,outcome,[1],inactive
same,outcome,[2],inactive
same,outcome,[13],inactive
same,outcome,[3],inactive
same,outcome,[5],inactive
same,outcome,[6],inactive
same,outcome,[14],inactive
same,outcome,[7],inactive
same,AC50,[8],62.5 µM (active)
same,outcome,[9],inactive
same,outcome,[10],inactive
same,outcome,[15],inactive
same,outcome,[16],inactive
same,outcome,[17],inactive
same,outcome,[18],inactive
